NSD2 HMT inh: inhibitors of human histone methyltransferase NSD2; inhibition, % at 12.5 µM; O96028; NSD2 peptide methylation, AlphaScreen, 120 min; actives 0.54% (n = 310,000); in the data active means inhibition above about 50%
AF4-AF9 inh: blocks AF4 peptide binding to human AF9; actives 0.47% (n = 350,000); AlphaScreen, biotin-AF4 peptide binding to FLAG-AF9; inhibition, % at 10 µM; AID 651704; P42568;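 active means every replicate reaching a set inhibition limit, whatever the replicate mean, cut at about 25% in these data; inconclusive means mean inhibition reaches that limit but some replicates miss it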;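 further: 0% = plate neutral control median and 100% = total signal loss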
RAD52 anneal inh: blocks human RAD52 DNA annealing; P43351; recombinant RAD52 DNA annealing, FRET fluorescence; actives 0.46% (n = 360,000); inhibition, % at 18.7 µM;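 active means every replicate showing at least 50% inhibition; inconclusive means mean inhibition at least 50% but not in every replicate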
Target sequence (P43351 whole entry, looked up): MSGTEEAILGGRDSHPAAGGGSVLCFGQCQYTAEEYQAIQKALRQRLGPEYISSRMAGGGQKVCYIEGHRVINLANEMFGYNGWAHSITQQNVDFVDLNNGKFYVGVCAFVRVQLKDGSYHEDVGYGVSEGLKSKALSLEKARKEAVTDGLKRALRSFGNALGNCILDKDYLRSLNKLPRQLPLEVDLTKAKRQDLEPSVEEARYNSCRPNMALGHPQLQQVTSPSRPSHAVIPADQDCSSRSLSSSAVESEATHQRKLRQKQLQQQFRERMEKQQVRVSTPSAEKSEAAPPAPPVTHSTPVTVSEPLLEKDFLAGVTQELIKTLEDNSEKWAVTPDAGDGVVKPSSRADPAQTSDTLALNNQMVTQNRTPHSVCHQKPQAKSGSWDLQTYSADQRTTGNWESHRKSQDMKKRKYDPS
miR122 inh: miR-122 inhibition in Huh7 cells. Huh7 miR-122 Renilla luciferase sensor, 48 h; neutral wells = 0, positive control = 100. AID 602342. activation (reporter increase), % at 12.5 µM. actives 0.3% (n = 340,000);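 active means mean replicate activation score at least 90 and every replicate individually at or above 90; inconclusive means only one of the two criteria met; inactive means neither criterion met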;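 further: higher luciferase means less miR-122 activity so hits act as miR-122 inhibitors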
CASP6 VEID inh: inhibitors of human caspase-6 | purified caspase-6, Z-VEID-R110 cleavage fluorescence | actives 0.53% (n = 350,000) | AID 686996 | P55212 | inhibition, % at 12.5 µM;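 active means mean inhibition across replicates at least about 35%, with every replicate also reaching that limit, limit read from the data; inconclusive means only one of the two criteria met; inactive means neither criterion met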;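 further: 0% = median of neutral control wells and 100% = no fluorescence left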
* = called active by the depositor; ! = a repeat was not active; [ ] = another dose, or the depositor's remark. This is a sample that favours compounds with a hit; in the whole collection about 1.5% have one here.

CCOC(=O)N1CCN(C(=O)CSCC(=O)Nc2nc(-c3ccc(-c4ccccc4)cc3)cs2)CC1 was read as AF4-AF9 inh -6, RAD52 anneal inh -10 and CASP6 VEID inh -1.
Screening CN(C)C(=O)[C@H]1[C@H](CO)[C@H]2Cn3c(ccc(-c4cncnc4)c3=O)[C@H]2N1Cc1ccccc1F returned AF4-AF9 inh -1, RAD52 anneal inh 0, miR122 inh 1[16.7 µM] and CASP6 VEID inh 1.
`C[C@@H]1CN([C@@H](C)CO)C(=O)c2cccc(NC(=O)c3ccncc3)c2O[C@H]1CN(C)C` gave AF4-AF9 inh -1, RAD52 anneal inh -3, miR122 inh -1[16.7 µM] and CASP6 VEID inh 2.
`Cc1nc(N/N=C/c2ccc(O)cc2O)cc(N2CCOCC2)n1` gave NSD2 HMT inh 10, AF4-AF9 inh 70*, RAD52 anneal inh -27, miR122 inh -3 and CASP6 VEID inh -2.
Screening CCCCNC(=S)N1CCN(CC)CC1 returned NSD2 HMT inh 4, AF4-AF9 inh -3, RAD52 anneal inh 2, miR122 inh 9 and CASP6 VEID inh 45*.
COc1ccccc1-c1ccc(C2[C@@H]3CN(S(=O)(=O)c4ccc(F)cc4)C[C@H]2N3)cc1 (some centres not stated) was read as AF4-AF9 inh 1, RAD52 anneal inh 61*! and CASP6 VEID inh -1.
For O=C(CCS(=O)(=O)c1ccc(Br)cc1)N1CCCCCC1 the results were NSD2 HMT inh 10, AF4-AF9 inh -20, RAD52 anneal inh -4, miR122 inh 3 and CASP6 VEID inh 61*.
O=C(NC1CCCCC1)[C@H]1[C@H](CO)[C@H]2Cn3c(cccc3=O)[C@H]2N1C(=O)CC1CC1 was read as AF4-AF9 inh 3, RAD52 anneal inh -8, miR122 inh 6[16.7 µM] and CASP6 VEID inh -3.
`CC(C)CC#Cc1ccc2c(c1)O[C@@H](CN(C)C(=O)NC(C)C)[C@H](C)CN([C@@H](C)CO)S2(=O)=O` gave AF4-AF9 inh -1, RAD52 anneal inh 10, miR122 inh 19[16.7 µM] and CASP6 VEID inh 3.
Screening CN(C)CCCN1c2ccc3ccccc3c2Sc2cccc(Cl)c21 returned NSD2 HMT inh -1, AF4-AF9 inh 33*, RAD52 anneal inh 33, miR122 inh -1 and CASP6 VEID inh 0.
`COCC(=O)N1CC(=O)N2[C@@H](CO)[C@@H](c3ccc(C#Cc4cccc(OC)c4)cc3)[C@@H]2C1` gave AF4-AF9 inh 0, RAD52 anneal inh -9 and CASP6 VEID inh 9.
C[C@H](CO)N1C[C@H](C)[C@@H](CN(C)Cc2ccccc2)OCCCC[C@H](C)Oc2ccc(NS(=O)(=O)c3ccc(Cl)cc3)cc2C1=O was read as AF4-AF9 inh 4, RAD52 anneal inh 35, miR122 inh -1[16.7 µM] and CASP6 VEID inh 0.
Cc1ccc(S(=O)(=O)N2C[C@@H](O)COC[C@H]3O[C@@H](CC(=O)NCC4CCCCC4)CC[C@@H]32)cc1 was read as AF4-AF9 inh 11, RAD52 anneal inh 53*, miR122 inh -2[16.7 µM] and CASP6 VEID inh 0.
`Cc1cc(C)cc(NC(=O)C2CCN(c3nccs3)CC2)c1` gave NSD2 HMT inh -5 and miR122 inh 128*.
Screening COc1ccccc1NCC(=O)N/N=C/c1c(O)ccc2ccccc12 returned NSD2 HMT inh -1, AF4-AF9 inh -1, RAD52 anneal inh -58, miR122 inh -14 and CASP6 VEID inh -1.
`O=C(CCOc1ccccc1)N1CCN(S(=O)(=O)c2cccs2)CC1` gave NSD2 HMT inh 0 and miR122 inh -3.
C[C@H]1CN([C@@H](C)CO)C(=O)c2cccc(NC(=O)c3cnccn3)c2O[C@@H]1CN(C)C(=O)Nc1ccc(C(F)(F)F)cc1 was read as AF4-AF9 inh -4, RAD52 anneal inh -10, miR122 inh 0[16.7 µM] and CASP6 VEID inh 0.
For CC1OC2CC(=O)OC2C2=C1C(=O)c1c(O)cccc1C2=O (configuration not stated) the results were AF4-AF9 inh -10, RAD52 anneal inh -14, miR122 inh -22 and CASP6 VEID inh 85*.
O=C(C[C@H]1CC[C@@H]2[C@H](COC[C@@H](O)CN2Cc2cccc(F)c2)O1)NCCc1ccncc1 was read as AF4-AF9 inh -2, RAD52 anneal inh 3, miR122 inh -1[16.7 µM] and CASP6 VEID inh 2.
`Oc1c(Br)cc(Br)cc1C=NCc1ccccc1` gave NSD2 HMT inh -9, AF4-AF9 inh 3, RAD52 anneal inh -2 and CASP6 VEID inh 10.
`COc1ccccc1CNC(=O)C[C@H]1C[C@H]2c3cc(NC(=O)c4cccnc4)ccc3O[C@H]2[C@H](CO)O1` gave AF4-AF9 inh -1, RAD52 anneal inh 8, miR122 inh 3[16.7 µM] and CASP6 VEID inh 1.
For O=C(C[C@@H]1C[C@@H]2c3cc(NC(=O)C4CCC4)ccc3O[C@@H]2[C@@H](CO)O1)NCC(F)(F)F the results were AF4-AF9 inh 3, RAD52 anneal inh 6, miR122 inh 1[16.7 µM] and CASP6 VEID inh -3.
Screening O=S(=O)(Nc1ccccc1)c1cccc2nsnc12 returned NSD2 HMT inh -1, AF4-AF9 inh -18, RAD52 anneal inh -8, miR122 inh 7 and CASP6 VEID inh 36*.
COc1ccc(NC(=O)CSc2sc3c(O)cc(=O)[nH]c3c2C#N)c(OC)c1 was read as NSD2 HMT inh 47, AF4-AF9 inh -6, RAD52 anneal inh -11, miR122 inh -3 and CASP6 VEID inh 59*.
`COc1cccc(-c2sc3ccc(OC)cc3c2C#CC2(O)CCCCC2)c1` gave AF4-AF9 inh 1, RAD52 anneal inh -10, miR122 inh 2 and CASP6 VEID inh -4.
`CN(C)CC#Cc1ccc([C@@H]2[C@H](CO)N3CCCCN(C(=O)Nc4cc(F)ccc4F)C[C@@H]23)cc1` gave AF4-AF9 inh 10, RAD52 anneal inh 51*, miR122 inh -9[16.7 µM] and CASP6 VEID inh -1.
For C[C@H](CO)N1C[C@H](C)[C@H](CN(C)Cc2ccc(-c3ccccc3)cc2)Oc2ccc(NC(=O)CCCN(C)C)cc2CC1=O the results were AF4-AF9 inh 3, RAD52 anneal inh 53*, miR122 inh 3[16.7 µM] and CASP6 VEID inh 4.
`COc1ccc(CN(C)C[C@H]2Oc3ccc(NS(=O)(=O)c4ccc(F)cc4)cc3C(=O)N([C@H](C)CO)C[C@H]2C)cc1` gave AF4-AF9 inh 0, RAD52 anneal inh -8, miR122 inh 13[16.7 µM] and CASP6 VEID inh 3.
Screening CCCOCc1ccc(O)c2ncccc12 returned NSD2 HMT inh 0, AF4-AF9 inh -3, RAD52 anneal inh -3, miR122 inh -6 and CASP6 VEID inh 2.

Compound activity deposited in PubChem by Broad Institute.
